Data as given in PubChem BioAssay (Tox21).
Inconclusive results are not listed. Active and inactive are the calls of the source. Unless noted, calls come from the whole dose curve; as a rule, active = well fitted curve in the direction sought with a large enough effect in the repeat runs; inconclusive = weak or mixed curves; inactive = no such curve, though single readings can be large; an effect the other way counts as inactive or inconclusive.

Experiments:
[1] = qHTS assay to identify small molecule agonists of the peroxisome proliferator-activated receptor delta (PPARd) signaling pathway - cell viability counter screen (AID 743211); note: nearly all actives have a fitted effect of over 55% in size
Summary of the method: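 Tox21 library compounds, delivered in DMSO, were incubated 17 h with PPARd-bla HEK293H cells; cytotoxicity was taken from CellTiter-Glo luminescence read 30 min after reagent addition.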

[2] = target: Peroxisome proliferator-activated receptor delta (Homo sapiens) (UniProt Q03181); test: qHTS assay to identify small molecule agonists of the peroxisome proliferator-activated receptor delta (PPARd) signaling pathway (AID 743212; calls by dose curve)
Sequence of Peroxisome proliferator-activated receptor delta (Homo sapiens) (Q03181 whole entry, looked up): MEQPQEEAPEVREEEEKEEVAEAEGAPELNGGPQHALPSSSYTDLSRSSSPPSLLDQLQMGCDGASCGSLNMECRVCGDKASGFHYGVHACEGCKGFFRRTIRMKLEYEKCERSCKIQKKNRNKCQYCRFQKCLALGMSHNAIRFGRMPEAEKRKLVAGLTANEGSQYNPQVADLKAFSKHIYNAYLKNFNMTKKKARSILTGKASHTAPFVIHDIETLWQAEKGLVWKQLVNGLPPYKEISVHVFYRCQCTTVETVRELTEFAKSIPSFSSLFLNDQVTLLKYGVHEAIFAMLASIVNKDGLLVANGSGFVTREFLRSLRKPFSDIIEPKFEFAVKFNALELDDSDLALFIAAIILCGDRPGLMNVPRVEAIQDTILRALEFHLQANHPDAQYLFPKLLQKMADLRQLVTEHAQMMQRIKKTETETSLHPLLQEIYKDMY
Summary of the method: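 Beta-lactamase reporter readout: a ratiometric FRET signal from the LiveBLAzer substrate after 2 h at room temperature. Compound exposure at 37 °C in PPARδ-bla HEK293H cells driven by an upstream activator sequence.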

[3] = qHTS assay to identify small molecule antagonists of the peroxisome proliferator-activated receptor delta (PPARd) signaling pathway - cell viability counter screen (AID 743213); note: nearly all actives have a fitted effect of over 50% in size
Summary of the method: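 HEK293H cells with the PPARd UAS-bla reporter, co-treated 17 h at 37 C with compounds and L165041 (300 nM final), were lysed with CellTiter-Glo. Luminescence indicated viable cell content.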

[4] = target: Peroxisome proliferator-activated receptor delta (Homo sapiens) (UniProt Q03181); test: qHTS assay to identify small molecule antagonists of the peroxisome proliferator-activated receptor delta (PPARd) signaling pathway (AID 743215; active = well fitted inhibition curve with a large enough effect in the signal ratio in the repeat runs, not every such curve was filed as active; the % refers to the signal ratio;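 note: cells stimulated with agonist L165041 at 300 nM final during compound exposure; series mostly up to about 62 µM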)
Summary of the method: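 HEK293H GeneBLAzer PPARd UAS-bla reporter cells; cpd + L165041 300 nM final, 17 h 37 C; LiveBLAzer B/G FRET substrate 2 h RT; fluorescence intensity read-out. Antagonist mode.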

[5] = qHTS assay to identify small molecule agonists of the farnesoid-X-receptor (FXR) signaling pathway - cell viability counter screen (AID 743218); note: nearly all actives have a fitted effect of over 45% in size
Summary of the method: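 Luminescence from CellTiter-Glo, read after 30 min at RT, reports viability of GeneBLAzer FXR-UAS-bla HEK 293T cells treated 16 h with compounds in the wells used for the beta-lactamase reporter.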

[6] = qHTS assay to identify small molecule antagonists of the farnesoid-X-receptor (FXR) signaling pathway - cell viability counter screen (AID 743221; active = well fitted cell-killing curve with a large enough effect in the repeat runs, not every such curve was filed as active; note: nearly all actives have a fitted effect of over 50% in size)
Summary of the method: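 Cytotoxicity is taken from ATP luminescence (CellTiter-Glo, 30 min, room temperature) in FXR-bla HEK 293T cells previously incubated 16 h at 37 C with compound and chenodeoxycholic acid at 50 uM final.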

[7] = target: Vitamin D3 receptor (Homo sapiens) (UniProt P11473); test: qHTS assay to identify small molecule agonists of the vitamin D receptor (VDR) signaling pathway (AID 743222; calls by dose curve)
Sequence of Vitamin D3 receptor (Homo sapiens) (P11473 whole entry, looked up): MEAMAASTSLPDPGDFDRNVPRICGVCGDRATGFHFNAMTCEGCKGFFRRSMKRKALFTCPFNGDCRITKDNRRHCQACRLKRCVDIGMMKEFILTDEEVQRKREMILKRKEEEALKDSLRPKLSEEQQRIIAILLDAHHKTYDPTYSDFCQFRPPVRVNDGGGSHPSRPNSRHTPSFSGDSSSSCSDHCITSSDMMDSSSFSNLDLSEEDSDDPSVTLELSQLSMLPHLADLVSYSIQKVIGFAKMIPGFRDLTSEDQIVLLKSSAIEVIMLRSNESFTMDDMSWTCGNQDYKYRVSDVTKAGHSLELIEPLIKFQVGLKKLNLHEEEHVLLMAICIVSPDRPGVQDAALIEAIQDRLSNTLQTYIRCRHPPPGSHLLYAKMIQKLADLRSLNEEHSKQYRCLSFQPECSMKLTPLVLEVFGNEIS
Summary of the method: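 Beta-lactamase reporter readout (LiveBLAzer B/G FRET, 2 h RT) in VDR-bla cells after 16 h compound treatment at 37C, 5% CO2; cells pre-incubated 4 h before pin transfer of DMSO solutions.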

[8] = target: Vitamin D3 receptor (Homo sapiens) (UniProt P11473); test: qHTS assay to identify small molecule antagonists of the vitamin D receptor (VDR) signaling pathway (AID 743223; active = well fitted inhibition curve with a large enough effect in the signal ratio in the repeat runs, not every such curve was filed as active; the % refers to the signal ratio)
Summary of the method: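 Quantitative HTS in VDR-bla reporter cells stimulated with 1alpha,25-dihydroxyvitamin D3, 3 nM final. Compound exposure 16 h, 37C, 5% CO2. Read-out: beta-lactamase FRET substrate fluorescence, 2 h RT.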

[9] = qHTS assay to identify small molecule antagonists of the vitamin D receptor (VDR) signaling pathway - cell viability counter screen (AID 743225); note: nearly all actives have a fitted effect of over 50% in size
Summary of the method: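 Same-well multiplex: following 16 h treatment of HEK 293T cells carrying a UAS-driven beta-lactamase reporter with compound and agonist (3 nM final), and a 2 h FRET substrate step, CellTiter-Glo was added and luminescence read after 30 min.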

[10] = qHTS assay to identify small molecule agonists of the NFkB signaling pathway - cell viability counter screen (AID 1159515; calls by dose curve; note: series mostly up to about 61 µM; nearly all actives have a fitted effect of over 55% in size)
Summary of the method: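 ME-180 NFkB-bla cells, 2,000/well; overnight attach; compound 5 hr, 37 C/5% CO2; LiveBLAzer substrate 1.5 hr RT; then CellTiter-Glo in same wells, 30 min RT, luminescence read.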

[11] = qHTS assay to identify small molecule agonists of the endoplasmic reticulum stress response signaling pathway (AID 1159516; active = well fitted activation curve with a large enough effect in the signal ratio in the repeat runs, not every such curve was filed as active; the % refers to the signal ratio)
Summary of the method: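 HeLa ESRE-bla reporter line; cpd 5 h, 37 C/5% CO2; LiveBLAzer B/G FRET substrate 2 h RT; ex 405, em 460/530 nm.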

[12] = qHTS assay to identify small molecule agonists of the endoplasmic reticulum stress response signaling pathway - cell viability counter screen (AID 1159517; calls by dose curve;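 note: HeLa cells carrying an ER stress response element beta-lactamase reporter; series mostly up to about 61 µM; nearly all actives have a fitted effect of over 50% in size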)
Summary of the method: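 ESRE-bla HeLa cells (1,500/well) were plated overnight at 37 C and exposed to compounds for 5 hr. After the 2 hr beta-lactamase substrate read, CellTiter-Glo went into the same wells, and luminescence was read after 30 min at room temperature.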

[13] = qHTS assay to identify small molecule antagonists of the retinoid-related orphan receptor gamma (ROR-gamma) signaling pathway - cell viability counter screen (AID 1159520); note: nearly all actives have a fitted effect of over 50% in size
Summary of the method: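 Cytotoxicity was read from cellular ATP (CellTiter-Glo luminescence) after 16 hr at 37 C with 1 uM doxycycline induction. The inducer was added 2 hr after compound transfer to Tet-on ROR gamma CHO cells.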

[14] = target: Nuclear receptor ROR-gamma (Homo sapiens) (UniProt P51449); test: qHTS assay to identify small molecule antagonists of the retinoid-related orphan receptor gamma (ROR-gamma) signaling pathway (AID 1159521)
Summary of the method: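 Inducible-expression reporter assay: doxycycline (1 uM final) switched on RORγ in CHO cells bearing a ROR response element-luciferase construct, with test compounds present from 2 h beforehand. Decreased luminescence after 16 h defined antagonist activity.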

[15] = qHTS assay to identify small molecule agonists of the AP-1 signaling pathway - cell viability counter screen (AID 1159525; calls by dose curve; note: nearly all actives have a fitted effect of over 55% in size)
Summary of the method: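 Intracellular ATP by Cell Titer Glo luminescence (30 min, RT) in the same ME-180 AP-1-bla wells after the 5 h compound exposure at 37 °C. Normalised to tetra n-octyl ammonium bromide and DMSO controls.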

[16] = qHTS assay to identify small molecule agonists of the AP-1 signaling pathway (AID 1159526; calls by dose curve)
[17] = target: Bile acid receptor (Homo sapiens) (UniProt Q96RI1); test: qHTS assay to identify small molecule antagonists of the farnesoid-X-receptor (FXR) signaling pathway (AID 743217; active = well fitted inhibition curve with a large enough effect in the signal ratio in the repeat runs, not every such curve was filed as active; the % refers to the signal ratio)
Sequence of Bile acid receptor (Homo sapiens) (Q96RI1 whole entry, looked up): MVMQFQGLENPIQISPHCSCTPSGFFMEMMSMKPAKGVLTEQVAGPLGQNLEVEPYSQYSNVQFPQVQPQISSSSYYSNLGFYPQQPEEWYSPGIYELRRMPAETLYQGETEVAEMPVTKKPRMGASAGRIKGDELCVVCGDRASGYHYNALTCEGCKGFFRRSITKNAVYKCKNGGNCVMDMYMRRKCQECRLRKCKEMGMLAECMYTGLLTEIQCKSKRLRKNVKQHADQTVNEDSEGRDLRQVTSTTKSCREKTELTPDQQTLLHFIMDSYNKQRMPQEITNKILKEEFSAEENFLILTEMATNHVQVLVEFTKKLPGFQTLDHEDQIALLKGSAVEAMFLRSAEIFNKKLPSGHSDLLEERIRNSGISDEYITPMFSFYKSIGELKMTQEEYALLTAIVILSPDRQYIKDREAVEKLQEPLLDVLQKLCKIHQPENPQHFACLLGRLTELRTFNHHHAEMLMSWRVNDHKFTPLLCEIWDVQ
Summary of the method: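 Read-out: beta-lactamase FRET fluorescence (LiveBLAzer B/G substrate, 2 h, room temperature) in GeneBLAzer FXR-UAS-bla HEK 293T cells. Compounds were co-dosed with 50 uM chenodeoxycholic acid (final) and incubated 16 h at 37 °C.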

[18] = target: Bile acid receptor (Homo sapiens) (UniProt Q96RI1); test: qHTS assay to identify small molecule agonists of the farnesoid-X-receptor (FXR) signaling pathway (AID 743220; active = well fitted activation curve with a large enough effect in the signal ratio in the repeat runs, not every such curve was filed as active; the % refers to the signal ratio)
Summary of the method: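 FXR-UAS-bla HEK 293T cells carrying a UAS-driven beta-lactamase reporter were plated for 5 h at 37C/5% CO2, then exposed to DMSO-dissolved Tox21 10K compounds for 16 h at 37C. A LiveBLAzer B/G FRET substrate was loaded for 2 h at room temperature before fluorescence reading.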

[19] = qHTS assay to identify small molecule agonists of the vitamin D receptor (VDR) signaling pathway - cell viability counter screen (AID 743224)
Summary of the method: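 Cytotoxicity counter screen: VDR-bla cells, 16 h compound exposure at 37C, 5% CO2; CellTiter-Glo luminescence, 30 min RT, same wells as bla read.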

Measured: Potency

Cc1cccc(Oc2ccccc2)c1
inactive: [1] | [2] | [3] | [4] | [5] | [6] | [7] | [8] | [9] | [10] | [11] | [12] | [13] | [14] | [15] | [16]

CCCCOC(O)CC (configuration not stated)
inactive: [1] | [2] | [3] | [17] | [5] | [18] | [6] | [19] | [9] | [10] | [11] | [12] | [13] | [14] | [15] | [16]

Cc1ccc(C(C)c2ccc(C)c(C)c2)cc1C
inactive: [1] | [2] | [3] | [5] | [6] | [7] | [8] | [19] | [9] | [10] | [11] | [12] | [13] | [14] | [15] | [16]

CC(C)CCCC(C)CCO (configuration not stated)
inactive: [1] | [2] | [3] | [17] | [5] | [18] | [6] | [8] | [9] | [10] | [11] | [12] | [13] | [14] | [15] | [16]

C=C(C)C(=O)OCCN(C)C
inactive: [1] | [2] | [3] | [5] | [6] | [7] | [19] | [9] | [10] | [11] | [12] | [13] | [14] | [15] | [16]

Cc1ccc(C(N)=O)cc1N
inactive: [1] | [2] | [3] | [5] | [7] | [8] | [19] | [9] | [10] | [11] | [12] | [13] | [14] | [15] | [16]

O=C(O)COC(=O)Cc1ccccc1Nc1c(Cl)cccc1Cl
inactive: [1] | [2] | [3] | [5] | [6] | [7] | [8] | [19] | [9] | [10] | [11] | [12] | [13] | [14] | [15] | [16]

N#CCCNCCC#N
inactive: [1] | [2] | [3] | [4] | [5] | [6] | [7] | [19] | [9] | [10] | [11] | [12] | [13] | [14] | [15] | [16]

COc1ccc2[nH]c(S(=O)Cc3ncc(C)c(OC)c3C)nc2n1 (configuration not stated)
inactive: [1] | [2] | [3] | [4] | [5] | [6] | [8] | [19] | [9] | [10] | [11] | [12] | [13] | [14] | [15] | [16]

CCCC[C@H]1CN(CC2CCOCC2)C(=O)OC12CCN(C1(C)CCN(C(=O)c3c(C)ncnc3C)CC1)CC2
inactive: [1] | [2] | [4] | [5] | [6] | [19] | [9] | [10] | [11] | [12] | [13] | [14] | [15] | [16]

O=C(O)C(c1ccc(Cl)cc1)c1ccc(Cl)cc1
inactive: [1] | [2] | [3] | [17] | [5] | [18] | [7] | [9] | [10] | [11] | [12] | [13] | [14] | [15] | [16]

c1ccc(OCc2ccc(CCCN3CCOCC3)cc2)cc1
inactive: [1] | [2] | [3] | [4] | [5] | [6] | [8] | [19] | [9] | [10] | [11] | [12] | [13] | [14] | [15] | [16]

CC(C)CC=O
inactive: [1] | [2] | [3] | [17] | [5] | [18] | [6] | [7] | [19] | [10] | [11] | [12] | [13] | [14] | [15] | [16]

CCCCCCCCCCCCCCC1CO1 (configuration not stated)
inactive: [1] | [2] | [3] | [4] | [5] | [6] | [7] | [19] | [9] | [10] | [11] | [12] | [13] | [14] | [15] | [16]

Cc1cc(NC(=O)C(=O)O)cc(C)c1Oc1ccc(O)c2c1CCC2
inactive: [1] | [2] | [3] | [17] | [5] | [18] | [6] | [19] | [9] | [10] | [11] | [12] | [13] | [14] | [15] | [16]

CC(C)CCCCCCOC(=O)c1ccc(C(=O)OCCCCCCC(C)C)c(C(=O)OCCCCCCC(C)C)c1
inactive: [1] | [2] | [3] | [5] | [6] | [7] | [8] | [19] | [9] | [10] | [11] | [12] | [13] | [14] | [15] | [16]

CCCCOCCOCCOCCOCCO
inactive: [1] | [2] | [3] | [4] | [6] | [7] | [10] | [11] | [12] | [13] | [14] | [15] | [16]

CCOC(=S)SSC(=S)OCC
inactive: [1] | [2] | [3] | [6] | [19] | [9] | [10] | [11] | [12] | [13] | [14] | [15] | [16]
